According to PubChem BioAssay (Tox21):
Values without a mark were called inactive. Results filed as inconclusive are left out. Entries that show only a call come without a potency. The source made the active and inactive calls. Calls come from the whole dose curve; as a rule, active = well fitted curve in the direction sought with a large enough effect in the repeat runs; inconclusive = weak or mixed curves; inactive = no such curve, though single readings can be large; an effect the other way counts as inactive or inconclusive.

Key:
[1] = A CellTox Green Cytotoxicity Assay to monitor cytotoxicity in HEK293 cells - 24 hour (AID 1224875); note: series mostly up to about 77 µM; nearly all actives have a fitted effect of over 45% in size
Summary of the method: (§1)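 Tox21 screen in HEK293: membrane-impermeant cyanine dye fluoresces on binding dead-cell DNA; compound pinned 5 h post-seeding, plates held at 37 C, signal read repeatedly through 40 h.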

[2] = A CellTox Green Cytotoxicity Assay to monitor cytotoxicity in HepG2 cells - 16 hour (AID 1224876); note: nearly all actives have a fitted effect of over 45% in size
Summary of the method: (§2)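 Measurements at 0, 8, 16, 24, 32 and 40 h of treatment captured CellTox Green fluorescence in HepG2 cells that had been co-plated with reagent and preincubated 5 h at 37 C/5% CO2.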

[3] = qHTS RealTime-Glo MT Cell Viability Assay in HepG2 cells - 32 hour (AID 1224877); note: nearly all actives have a fitted effect of over 55% in size
Summary of the method: (§3)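 Compound treatment began 5 h after plating HepG2 cells (600/well) with NanoLuc luciferase and prosubstrate. Plates stayed at 37 C for 40 h; luminescence was captured at six time points, 0 h through 40 h.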

[4] = A CellTox Green Cytotoxicity Assay to monitor cytotoxicity in HepG2 cells - 24 hour (AID 1224878); note: nearly all actives have a fitted effect of over 45% in size
Summary of the method: as §2

[5] = A CellTox Green Cytotoxicity Assay to monitor cytotoxicity in HepG2 cells - 40 hour (AID 1224879); note: nearly all actives have a fitted effect of over 40% in size
Summary of the method: as §2

[6] = qHTS RealTime-Glo MT Cell Viability Assay in HEK293 cells - 0 hour (AID 1224880); note: top concentration of the series differs between compounds; nearly all actives have a fitted effect of over 45% in size
Summary of the method: (§4)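 HEK293 + NanoLuc + prosubstrate, 600 cells/well; 5 h, 37 C/5% CO2; compound 23 nL in DMSO by pintool; 37 C; luminescence read at 0, 8, 16, 24, 32 and 40 h time points.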

[7] = A CellTox Green Cytotoxicity Assay to monitor cytotoxicity in HEK293 cells - 32 hour (AID 1224881); note: nearly all actives have a fitted effect of over 40% in size
Summary of the method: as §1

[8] = A CellTox Green Cytotoxicity Assay to monitor cytotoxicity in HepG2 cells - 0 hour (AID 1224882); note: nearly all actives have a fitted effect of over 35% in size
Summary of the method: as §2

[9] = A CellTox Green Cytotoxicity Assay to monitor cytotoxicity in HepG2 cells - 32 hour (AID 1224883); note: nearly all actives have a fitted effect of over 50% in size
Summary of the method: as §2

[10] = A CellTox Green Cytotoxicity Assay to monitor cytotoxicity in HEK293 cells - 8 hour (AID 1224884); note: nearly all actives have a fitted effect of over 35% in size
Summary of the method: as §1

[11] = qHTS RealTime-Glo MT Cell Viability Assay in HepG2 cells - 16 hour (AID 1224885); note: nearly all actives have a fitted effect of over 50% in size
Summary of the method: as §3

[12] = qHTS RealTime-Glo MT Cell Viability Assay in HEK293 cells - 24 hour (AID 1224886); note: nearly all actives have a fitted effect of over 50% in size; note: potency is the fitted concentration of half-maximal effect; for activity change, negative = cytotoxicity: top concentration of the series differs between compounds
Summary of the method: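 Quantitative high-throughput screen of the Tox21 10K library in HEK293: cells and RealTime-Glo reagents plated together, compound added at 5 h, luminescence monitored through 40 h at 37 C.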

[13] = qHTS RealTime-Glo MT Cell Viability Assay in HEK293 cells - 8 hour (AID 1224887); note: nearly all actives have a fitted effect of over 50% in size; note: potency is the fitted concentration of half-maximal effect; for activity change, negative = cytotoxicity: top concentration of the series differs between compounds
Summary of the method: as §4

[14] = A CellTox Green Cytotoxicity Assay to monitor cytotoxicity in HEK293 cells - 16 hour (AID 1224888); note: nearly all actives have a fitted effect of over 35% in size
Summary of the method: as §1

[15] = qHTS RealTime-Glo MT Cell Viability Assay in HepG2 cells - 0 hour (AID 1224889); note: nearly all actives have a fitted effect of over 50% in size
Summary of the method: as §3

[16] = A CellTox Green Cytotoxicity Assay to monitor cytotoxicity in HepG2 cells - 8 hour (AID 1224890); note: nearly all actives have a fitted effect of over 45% in size
Summary of the method: as §2

[17] = qHTS assay to identify small molecule antagonists of the estrogen receptor alpha (ER-alpha) signaling pathway using the BG1 cell line in the presence of 0.1 nM 17-beta-estradiol - cell viability counter screen (AID 1259241); note: nearly all actives have a fitted effect of over 40% in size
Summary of the method: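 VM7Luc4E2 cells (endogenous full-length ER-alpha, 4xERE-luciferase), cultured 5 days in charcoal-stripped serum, exposed to compounds with 0.1 nM 17beta-estradiol (final) for 22 hr at 37C. Viability read in same wells as live-cell protease fluorescence after 30 min.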

[18] = qHTS assay to identify small molecule antagonists of the androgen receptor (AR) signaling pathway using the MDA cell line in the presence of 0.5 nM R1881 - cell viability counter screen (AID 1259242); note: nearly all actives have a fitted effect of over 45% in size
Summary of the method: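 Concentration-response screen of compounds for toxicity in MDA-kb2 reporter cells: 16 hr at 37C with 0.5 nM R1881, endpoint live-cell protease fluorescence measured in the reporter wells.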

[19] = target: Androgen receptor (Homo sapiens) (UniProt P10275); assay: qHTS assay to identify small molecule antagonists of the androgen receptor (AR) signaling pathway using the MDA cell line in the presence of 0.5 nM R1881 (AID 1259243); note: nearly all actives have a fitted effect of over 50% in size
Androgen receptor (Homo sapiens), sequence (P10275 whole entry, looked up): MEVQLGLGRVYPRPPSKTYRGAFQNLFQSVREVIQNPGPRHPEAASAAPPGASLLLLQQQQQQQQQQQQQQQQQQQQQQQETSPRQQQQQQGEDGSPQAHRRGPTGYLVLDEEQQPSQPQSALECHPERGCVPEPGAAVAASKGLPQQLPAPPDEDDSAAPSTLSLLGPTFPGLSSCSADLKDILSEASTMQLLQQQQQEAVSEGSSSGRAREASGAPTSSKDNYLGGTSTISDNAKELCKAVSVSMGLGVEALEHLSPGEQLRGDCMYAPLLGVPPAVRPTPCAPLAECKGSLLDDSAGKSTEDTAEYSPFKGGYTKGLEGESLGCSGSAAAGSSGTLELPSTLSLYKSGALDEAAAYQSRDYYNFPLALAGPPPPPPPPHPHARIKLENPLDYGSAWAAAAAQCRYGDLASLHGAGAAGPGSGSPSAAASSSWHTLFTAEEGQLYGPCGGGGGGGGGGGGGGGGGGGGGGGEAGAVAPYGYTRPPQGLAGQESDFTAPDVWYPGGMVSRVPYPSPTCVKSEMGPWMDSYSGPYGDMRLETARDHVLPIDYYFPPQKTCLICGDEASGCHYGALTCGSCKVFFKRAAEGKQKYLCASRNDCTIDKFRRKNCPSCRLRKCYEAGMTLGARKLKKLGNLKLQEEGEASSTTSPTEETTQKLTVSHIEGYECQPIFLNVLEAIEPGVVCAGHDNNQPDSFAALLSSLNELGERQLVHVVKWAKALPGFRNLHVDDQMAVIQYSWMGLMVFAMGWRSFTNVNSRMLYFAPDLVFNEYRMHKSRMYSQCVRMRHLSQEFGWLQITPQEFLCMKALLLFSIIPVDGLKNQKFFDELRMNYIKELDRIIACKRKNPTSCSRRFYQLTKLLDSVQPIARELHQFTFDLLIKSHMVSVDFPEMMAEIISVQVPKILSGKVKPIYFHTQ
Summary of the method: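 With R1881 held at 0.5 nM (final), compound effects on MMTV-luciferase expression in MDA-kb2 cells were scored by luminescence after a 16 hr, 37C incubation.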

[20] = target: Estrogen receptor (Homo sapiens) (UniProt P03372); assay: qHTS assay to identify small molecule antagonists of the estrogen receptor alpha (ER-alpha) signaling pathway using the BG1 cell line in the presence of 0.1 nM 17-beta-estradiol (AID 1259244); note: nearly all actives have a fitted effect of over 50% in size
Estrogen receptor (Homo sapiens), sequence (P03372 whole entry, looked up): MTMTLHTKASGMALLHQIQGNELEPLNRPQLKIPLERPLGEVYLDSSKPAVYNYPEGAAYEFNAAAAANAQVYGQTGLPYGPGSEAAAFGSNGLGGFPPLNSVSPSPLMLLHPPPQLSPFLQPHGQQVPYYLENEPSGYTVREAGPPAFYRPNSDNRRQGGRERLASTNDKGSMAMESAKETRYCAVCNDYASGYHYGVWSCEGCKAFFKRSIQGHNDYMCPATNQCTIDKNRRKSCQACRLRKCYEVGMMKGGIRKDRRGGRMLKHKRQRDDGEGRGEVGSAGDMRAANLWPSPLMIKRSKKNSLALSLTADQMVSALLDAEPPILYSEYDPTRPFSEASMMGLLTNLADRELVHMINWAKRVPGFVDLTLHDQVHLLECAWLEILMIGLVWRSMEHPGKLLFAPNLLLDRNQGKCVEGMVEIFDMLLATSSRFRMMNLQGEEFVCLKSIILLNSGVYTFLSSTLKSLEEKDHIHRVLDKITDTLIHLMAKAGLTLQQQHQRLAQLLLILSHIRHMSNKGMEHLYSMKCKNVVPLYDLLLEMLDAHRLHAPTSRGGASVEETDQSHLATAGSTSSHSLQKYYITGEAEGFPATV
Summary of the method: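 Compounds were tested against 0.1 nM (final) 17beta-estradiol in VM7Luc4E2 cells, which express full-length ER-alpha and an ERE-luciferase reporter; luminescence was recorded following 22 h exposure.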

C=CC(=O)OCCOC1C2CCC1C1CC=CC12 (configuration not stated)
activity change [1]: 0.179% [at 15.8 µM, stronger effect = higher value] | cytotoxicity increase [2]: -1.04% [at 15.8 µM] | activity change, negative = cytotoxic [3]: 3.75% [at 15.8 µM] | cytotoxicity [4]: -5.89% [at 15.8 µM] | cytotoxicity increase [5]: -11.6% [at 15.8 µM] | activity change, negative = cytotoxicity [6]: 4.39% [at 15.8 µM] | cytotoxicity increase [7]: -0.486% [at 15.8 µM] | cytotoxicity [8]: -3.66% [at 15.8 µM] | cytotoxicity increase [9]: -7.81% [at 15.8 µM] | cytotoxicity increase [10]: -0.0811% [at 15.8 µM] | activity change, negative = cytotoxic [11]: 0.672% [at 15.8 µM] | activity change, negative = cytotoxicity [12]: -2.24% [at 15.8 µM] | activity change, negative = cytotoxicity [13]: -0.849% [at 15.8 µM] | activity change [14]: -0.617% [at 15.8 µM, stronger effect = higher value] | activity change, negative = cytotoxicity [15]: 5.34% [at 15.8 µM] | cytotoxicity increase [16]: -9.41% [at 15.8 µM] | activity change, negative = cytotoxicity [17]: 0.54% [at 19 µM] | viability change, negative = cytotoxic [18]: 0.35% [at 19 µM] | activity, negative = inhibition [19]: -0.369% [at 19 µM] | activity change, negative = inhibition [20]: 2.43% [at 19 µM]

c1ccc(-c2nc3ccccc3[nH]2)cc1
Potency [1]: inactive | Potency [2]: inactive | Potency [3]: inactive | Potency [4]: inactive | Potency [5]: inactive | Potency [6]: inactive | Potency [7]: inactive | Potency [8]: inactive | Potency [9]: inactive | Potency [10]: inactive | Potency [11]: inactive | Potency [12]: 21.9 µM (active) | Potency [13]: 21.9 µM (active) | Potency [14]: inactive | Potency [15]: inactive | Potency [16]: inactive | Potency [17]: inactive | Potency [18]: inactive | Potency [20]: inactive

CCCCCCCCCCCCS(=O)(=O)Cl
activity change [1]: -0.292% [at 15.8 µM, stronger effect = higher value] | cytotoxicity increase [2]: -10.9% [at 15.8 µM] | activity change, negative = cytotoxic [3]: 9.6% [at 15.8 µM] | cytotoxicity [4]: -12.5% [at 15.8 µM] | cytotoxicity increase [5]: -19.9% [at 15.8 µM] | activity change, negative = cytotoxicity [6]: -1.06% [at 15.8 µM] | cytotoxicity increase [7]: -1.06% [at 15.8 µM] | cytotoxicity [8]: -7.13% [at 15.8 µM] | cytotoxicity increase [9]: -17.3% [at 15.8 µM] | cytotoxicity increase [10]: -0.511% [at 15.8 µM] | activity change, negative = cytotoxic [11]: 1.02% [at 15.8 µM] | activity change, negative = cytotoxicity [12]: 12.2% [at 15.8 µM] | activity change, negative = cytotoxicity [13]: 8.12% [at 15.8 µM] | activity change [14]: 2.57% [at 15.8 µM, stronger effect = higher value] | activity change, negative = cytotoxicity [15]: -8.49% [at 15.8 µM] | cytotoxicity increase [16]: -21% [at 15.8 µM] | activity change, negative = cytotoxicity [17]: -4% [at 19 µM] | viability change, negative = cytotoxic [18]: -2.53% [at 19 µM] | activity, negative = inhibition [19]: 0.127% [at 19 µM]

CC1=CC[C@@H](C(C)(C)O)CC1
Potency [1]: inactive | Potency [2]: inactive | Potency [3]: inactive | Potency [4]: inactive | Potency [5]: inactive | Potency [6]: inactive | Potency [7]: inactive | Potency [8]: inactive | Potency [9]: inactive | Potency [10]: inactive | Potency [11]: inactive | Potency [12]: inactive | Potency [13]: inactive | Potency [14]: inactive | Potency [15]: inactive | Potency [16]: inactive | Potency [17]: inactive | Potency [18]: inactive | Potency [19]: inactive | Potency [20]: inactive

O=c1[nH]cccc1O
Potency [1]: inactive | Potency [2]: inactive | Potency [3]: inactive | Potency [4]: inactive | Potency [5]: inactive | Potency [6]: inactive | Potency [7]: inactive | Potency [8]: inactive | Potency [9]: inactive | Potency [10]: inactive | Potency [11]: inactive | Potency [12]: inactive | Potency [13]: inactive | Potency [14]: inactive | Potency [15]: inactive | Potency [16]: inactive | Potency [17]: inactive | Potency [18]: inactive | Potency [20]: inactive
